Compounds without any hit were thinned out: in the full panel of roughly 83,000, 20% have a hit.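 In brief: 96-well plates, 48 h treatment, single concentration, percent growth endpoint.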 A number with no mark means an inactive call. Active and inactive are the calls of the source. Rule for the calls: active = growth percent below 10; inactive = the rest.
Tests used:
Test in all cases: NCI-60 one-dose screen, 48 h (100 = growth as untreated, 0 = no growth, -100 = all killed)
Conditions in all cases: 10 µM unless noted
HCT-15 colon = system: HCT-15 colon
HT29 colon = system: HT29 colon
SNB-75 CNS = system: SNB-75 CNS
SNB-19 CNS = system: SNB-19 CNS
U251 CNS = system: U251 CNS
PC-3 prostate = system: PC-3 prostate
SK-MEL-5 melanoma = system: SK-MEL-5 melanoma
UACC-62 melanoma = system: UACC-62 melanoma
LOX IMVI melanoma = system: LOX IMVI melanoma
SK-MEL-28 melanoma = system: SK-MEL-28 melanoma

SMILES | growth (HCT-15 colon) | growth (HT29 colon) | growth (SNB-75 CNS) | growth (SNB-19 CNS) | growth (U251 CNS) | growth (PC-3 prostate) | growth (SK-MEL-5 melanoma) | growth (UACC-62 melanoma) | growth (LOX IMVI melanoma) | growth (SK-MEL-28 melanoma) [%]
CCOC(=O)c1c(C)nc2c(c1N)/C(=C/c1cccs1)C(=O)N2c1ccc(OC)cc1 | 72.8% | 51.3% | 30.6% | 42.2% | 12.4% | 35% | 45.7% | 38.3% | 37.6% | 37
C=CCn1c(CN2CCN(c3cc4c(cc3F)c(=O)c(C(=O)O)cn4C3CC3)CC2)n[nH]c1=S | 103% | 90.5% | 99.8% | 107% | 103% | 101% | 106% | 99.9% | 81.8% | 97.2
Nc1c(C(=O)c2ccccc2)sc2nc(-c3cc4ccccc4o3)cc(-c3ccc(Cl)cc3)c12 | 86.4% | 106% | 92.3% | 111% | 90% | 87.5% | 97.8% | 102% | 86.5% | 120
CCO/C=N/S(=O)(=O)c1cc2c(cc1Cl)NC=NS2(=O)=O | 107% | 97.4% | 106% | 103% | 95.4% | 92.3% | 102% | 104% | 98.4% | 120
Oc1c(CCl)cc(Cl)cc1Cc1cc(Cl)cc(Cc2cc(Cl)cc(CCl)c2O)c1O | 12.8% | 56.9% | 56.8% | 27.6% | 31.7% | 17.9% | -1.94% (active) | 4.56% (active) | 47.7% | 30
CN(C)CCCn1c2c(c3cc(-c4ccco4)ccc3c1=O)C(=O)c1ccccc1-2 | 54.4% | 21% | 62.4% | 69.2% | 80.4% | 60% | 78.3% | 50.9% | 60.9% | 103
CC(=O)c1c(OCC#N)ccc2c(C)cc(=O)oc12 | 102% | 117% | 103% | 97.2% | 94.9% | 87.2% | 104% | 96.5% | 100% | 93
COc1ccc(NC(=O)c2sc3nc(C)c(C(C)=O)cc3c2N)cc1 | 91.6% | 83.5% | 88.3% | 96.1% | 95% | 92% | 93.8% | 92.9% | 105% | 94.1
CCOC(=O)c1c(C)nc2c(c1N)/C(=C/c1ccc[nH]1)C(=O)N2Cc1ccc(C(F)(F)F)cc1 | 68.8% | 70% | 25.3% | 36.3% | 25.2% | 52.1% | 82.2% | 81.8% | 56.7% | 89.6
O=C(CCCC(=O)Nc1ccc(-n2nnc3cc(Cl)c(Cl)cc32)cc1)Nc1ccc(-n2nnc3cc(Cl)c(Cl)cc32)cc1 | 74.1% | 43.8% | 30.4% | 29.8% | 28.7% | 19.4% | 42.2% | 30.8% | 50.9% | 57.9
COc1cc2cc(c1Cl)N(C)C(=O)C[C@H](OC(=O)[C@H](C)N(C)C(=O)CCS)C[C@]1(C)O[C@H]1[C@H](C)[C@@H]1C[C@@](O)(NC(=O)O1)[C@H](OC)/C=C/C=C(\C)C2 | 11.2% | 0.342% (active) | 21% | 34% | 10.2% | 22% | -33.1% (active) | 36.8% | 13.6% | 57.2
CC[C@H](Nc1ncnc2nc[nH]c12)c1nc2cccc(CC(=O)c3ccc(C(=O)NO)cc3)c2c(=O)n1-c1ccccc1 | 102% | 82% | 56.3% | 93.2% | 89.3% | 73.6% | 96.6% | 79.9% | 91.7% | 90.2
CC(C)NS(=O)(=O)c1cccc(-c2ccc3c4c(n(CCCN(C)C)c(=O)c3c2)-c2ccccc2C4=O)c1 | 67.9% | -16.2% (active) | 88.9% | 110% | 56% | 99.8% | 94.1% | 106% | 100% | 99.5
O=C(CCl)N1CCCc2ccccc21 | 99.8% | 103% | 72.6% | 100% | 105% | 96.8% | 95.7% | 94.3% | 99.6% | 103
Cc1cnc(SCc2ccc(Cl)cc2Cl)nc1Nc1ccc(Cl)c(Cl)c1 | 99.8% | 85.1% | 85.4% | 96.7% | 93.9% | 71.6% | 93.4% | 53.4% | 81.2% | 111
COc1cc2c(Nc3ccc(NC(=O)Nc4ccc(Cl)c(C(F)(F)F)c4)c(Cl)c3)ncnc2cc1OCCCN1CCN(C)CC1 | 86.7% | 1.14% (active) | 31.3% | -79% (active) | -89.5% (active) | -25.3% (active) | -44.6% (active) | 0.23% (active) | -88.3% (active) | 36.1
CCCCn1c(=O)c(/C=C/C(=O)/C=C/c2ccc(O)c(OC)c2)cc2ccc(Cl)cc21 | 9.41% (active) | -41.7% (active) | 54.8% | 38.3% | 3.33% (active) | 27.2% | 3.38% (active) | 2.4% (active) | -51.3% (active) | 38.8
CNC(=O)c1cc(Oc2ccc3c(c2)sc2nc(-c4ccc(NC(C)=O)cc4)cn23)ccn1 | 53% | 34.7% | -0.726% (active) | 55.2% | 40.7% | 36.6% | 31.7% | 46.7% | 60.9% | 70
O=C1CCc2ccccc2N1 | 103% | 102% | 78.1% | 96.2% | 102% | 102% | 98.9% | 97.6% | 94.4% | 104
C#Cc1cccc(Nc2ncnc3ccc(NC(=O)c4ccccc4)cc23)c1 | 65.3% | 82.4% | 67.2% | 89.5% | 85.4% | 75.8% | 95.5% | 95.2% | 81.7% | 93.9
COc1cc(C2=NN(c3ccccc3)C(c3cccc(Nc4ccnc5cc(C(F)(F)F)ccc45)c3)C2)cc(OC)c1OC (stereo not given) | 78.1% | 71% | 106% | 92.8% | 95.5% | 72.4% | 89.8% | 83.5% | 81.9% | 100
Nc1c(C(=O)Nc2ccccn2)sc2nc3c(cc12)CCCC3 | 27.4% | 21.7% | 38.1% | 45.7% | 33.2% | 64.9% | 26.3% | 41.2% | 41.5% | 64.8
O=C1CC23OC4ON=C(Br)C4C2C(O)c2ccccc2N13 (stereo not given) | 99% | 90.5% | 79.9% | 105% | 110% | 94.4% | 111% | 94.3% | 88.8% | 114
O=C(Nc1ccc2ncnc(Nc3cccc(C(F)(F)F)c3)c2c1)c1cccs1 | 38.9% | 18% | 89.2% | 40.1% | 17% | 20.9% | 61.1% | 67.5% | 65.5% | 89.1
COc1cccc(NC(=O)Nc2ccc(Nc3ncnc4[nH]c(C)c(C)c34)cc2)c1 | 94.1% | 95.5% | 82.2% | 98.5% | 90.3% | 93.9% | 102% | 96.6% | 99.7% | 104
Cc1nc2sc(C(=O)Nc3cccc(Cl)c3C)c(N)c2cc1C(C)O (stereo not given) | 16.4% | 1.68% (active) | 13.9% | 22.4% | 17.7% | 13.3% | 9.62% (active) | 30.7% | 29.9% | 62.1
